Test results as given in PubChem BioAssay (EPA / NIEHS).
Results filed as inconclusive are left out. Some compounds were tested as several samples or in several runs, with calls that do not always agree. Activity calls are given as the source filed them. Rule for the calls: active = hit-call score of the fitted dose curve at least 0.9, where 1 is the maximum; inconclusive = response in the unintended direction; inactive = score below 0.9.

target: Peroxisome proliferator-activated receptor gamma (Homo sapiens) (UniProt P37231); test: NVS_NR_hPPARg: NovaScreen (NVS) Nuclear Receptor Binding Assay for human Peroxisome Proliferator-activated Receptor gamma (PPARg) (AID 2283370)
Protocol: NVS_NR_hPPARg is a biochemical, single-readout assay that uses extracted gene-proteins in a cell-free assay. Measurements were taken 2 hours after chemical dosing in a 384-well plate.NVS_NR_hPPARg is one of one assay component(s) measured or calculated from the NVS_NR_hPPARg assay. It is designed to make measurements of fluorescent polarization, a form of binding reporter, as detected with fluorescence polarization signals by Fluorescence Polarization technology.Data from the assay component NVS_NR_hPPARg was analyzed into 1 assay endpoint. This assay endpoint, NVS_NR_hPPARg, was analyzed in the positive analysis fitting direction relative to DMSO as the negative control and baseline of activity. Using a type of binding reporter, loss-of-signal activity can be used to understand changes in the binding as they relate to the gene PPARG. Furthermore, this assay endpoint can be referred to as a primary readout, because the performed assay has only produced 1 assay endpoint. To generalize the intended target to other relatable targets, this assay endpoint is annotated to the nuclear receptor intended target family, where the subfamily is non-steroidal.
Binding assays used specific radioligands (tritiated, iodinated) with non-radioactive competitive displacement ligands in agonist or antagonist protocols (as indicated) and various reference compounds and inhibitors to titrate specific binding to receptors and transporters. Most enzyme assays (CYPs, kinases, phosphatases, proteases, HDACs) used recombinant protein and specific substrates (fluorescence mostly, some colorimetric and radioactive) and inhibitors, followed by a biochemical separation of substrate and product. All assays for the biochemical HTS were initially run in duplicate at a single concentration (10 uM for CYP450 assays and 25 uM for all others). […] Each assay was run with positive and negative controls, and concurrent controls on every plate. The follow-up (secondary) screen tested active chemical-pairs in concentration series, as well as a few additional assays not tested in the primary screen, some selected negative inactives, and several cases re-run in the concentration series for confirmatory purposes.

Sequence of Peroxisome proliferator-activated receptor gamma (Homo sapiens) (P37231 whole entry, looked up): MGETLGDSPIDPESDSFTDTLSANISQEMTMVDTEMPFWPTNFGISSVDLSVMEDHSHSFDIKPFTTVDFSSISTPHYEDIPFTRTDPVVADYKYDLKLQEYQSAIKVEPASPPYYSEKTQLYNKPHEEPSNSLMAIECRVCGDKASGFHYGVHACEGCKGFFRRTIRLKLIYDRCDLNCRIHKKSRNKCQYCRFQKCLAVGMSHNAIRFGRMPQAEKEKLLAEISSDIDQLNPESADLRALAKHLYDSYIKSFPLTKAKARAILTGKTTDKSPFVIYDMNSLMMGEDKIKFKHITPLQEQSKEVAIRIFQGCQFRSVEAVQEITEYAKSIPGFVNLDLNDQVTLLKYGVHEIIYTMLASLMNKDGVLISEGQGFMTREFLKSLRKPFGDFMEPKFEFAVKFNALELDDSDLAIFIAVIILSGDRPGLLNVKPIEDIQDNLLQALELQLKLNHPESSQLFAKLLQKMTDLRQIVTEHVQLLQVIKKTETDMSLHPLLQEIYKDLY

| Structure (SMILES) | outcome | AC50 |
| --- | --- | --- |
| Nc1ccc(N=Nc2ccccc2)cc1 | inactive | – |
| Nc1ccc(Cl)cc1N | inactive | – |
| Cc1cccc(N)c1N | – | 0.00229 µM (active) |
| CCCCCCCCn1sccc1=O | – | 0.693 µM (active) |
| Nc1ccc(Oc2ccc(N)cc2)cc1 | inactive | – |
| CCCCOC(=O)c1ccccc1C(=O)OCc1ccccc1 | inactive | – |
| CCOC(=O)[C@]1(c2ccccc2)Oc2ccccc2[C@@H]1N | inactive | – |
| Cc1cc(N=Nc2ccccc2C)ccc1N | inactive | – |
| Cn1cc(-c2ccccc2)c(=O)c(-c2cccc(C(F)(F)F)c2)c1 | inactive | – |
| C[C@]12C=CC3=C4CCC(=O)C=C4CC[C@H]3[C@@H]1CC[C@@H]2O | inactive | 41.5 µM (active) |
| O=C(Nc1ccccc1)c1ccccc1I | inactive | – |
| c1ccc(N=Nc2ccccc2)cc1 | inactive | – |
| CC(C)(O)c1cnn2c(-c3ccc(F)c(-c4c(F)cccc4C#N)c3)cnc2n1 | inactive | – |
| O=C(Oc1ccc(Br)cc1)N1CCN2CCC1CC2 | inactive | – |
| O=[N+]([O-])C(Br)(CO)CO | inactive | – |
| CC(C)COC(=O)c1ccccc1C(=O)OCC(C)C | inactive | – |
| CCNS(=O)(=O)C(F)(F)C(F)(F)C(F)(F)C(F)(F)C(F)(F)C(F)(F)C(F)(F)C(F)(F)F | inactive | – |
| CN(C)c1ccc(C(=O)c2ccc(N(C)C)cc2)cc1 | – | 25 µM (active) |
| CC(C)(C)OOC(=O)c1ccccc1 | inactive | – |
| CS(=O)(=O)NC(=O)c1cc(Oc2ccc(C(F)(F)F)cc2Cl)ccc1[N+](=O)[O-] | inactive | – |
